Measurements from the supplement of paper PMC10127200.
Counter-ions that a name gives are not always drawn.

How the values were obtained:
Assay in all cases: Euclidean distance of Cell Painting phenotypic profile (signed KS, 77 features) to DMSO centroid (dimensionless distance); 5 or 10 uM (library dependent); higher = stronger phenotypic change vs DMSO (phenoactivity)
Settings in all cases: 48 h
[1] = test system: 786-O
How it was run: (§1)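 Harmony extracted 77 features from 20X confocal images (9 fields/well) of stained cells, scoring each as a signed Kolmogorov-Smirnov statistic against same-plate vehicle wells. The cells, five cancer lines and a healthy fibroblast line, had received library compounds for 48 h at 10 or 5 uM depending on library, with 0.1% DMSO final. Phenoactivity is the Euclidean distance from each plate-position-corrected, correlation-weighted, top-dose replicate-averaged profile to the median vehicle profile.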

[2] = test system: A549
How it was run: as §1

[3] = test system: DU145
How it was run: as §1

[4] = test system: FB
How it was run: as §1

[5] = test system: HEPG2
How it was run: as §1

[6] = test system: OVCAR4
How it was run: as §1

| Compound | Euclidean distance [1] | Euclidean distance [2] | Euclidean distance [3] | Euclidean distance [4] | Euclidean distance [5] | Euclidean distance [6] |
| --- | --- | --- | --- | --- | --- | --- |
| NC(=O)c1cc[n+](CC2=C(C(=O)O)N3C(=O)[C@@H](NC(=O)[C@@H](c4ccccc4)S(=O)(=O)[O-])[C@H]3SC2)cc1 [Cefsulodin sodium] | 1.11 | 0.966 | 1.58 | 1.06 | 0.633 | 1.15 |
| CO/N=C(\C(=O)N[C@@H]1C(=O)N2C(C(=O)O)=CCS[C@H]12)c1csc(N)n1 [Ceftizoxime] | 1.04 | 1.74 | 0.987 | 1.24 | 0.67 | 1.56 |
| Cc1cncc(CN2CCC(=C3c4ccc(Cl)cc4CCc4cccnc43)CC2)c1 [Rupatadine Fumarate] | 1.51 | 1.15 | 1.34 | 1.22 | 1.69 | 1.27 |
| CN(CCOc1ccc(CC2SC(=O)NC2=O)cc1)c1ccccn1 (configuration not stated) [Rosiglitazone HCl] | 1.13 | 1.65 | 1.31 | 1.07 | 2.06 | 1.27 |
| CCOc1cc(CC(=O)N[C@@H](CC(C)C)c2ccccc2N2CCCCC2)ccc1C(=O)O [Repaglinide] | 1.98 | 0.783 | 1.26 | 1.42 | 1.04 | 1.55 |
| CCN1/C(=C/C(C)=O)Sc2ccc(OC)cc21 | 0.422 | 0.711 | 1.03 | 0.64 | 1.98 | 0.872 |
| Fc1ccc([C@@H]2CCNC[C@H]2COc2ccc3c(c2)OCO3)cc1 [Paroxetine HCl] | 1.46 | 1.59 | 1.59 | 1.93 | 2.28 | 1.54 |
| CC(C)c1cc(-c2ccc(F)c3ccccc23)nc(N)n1 | 0.8 | 0.73 | 0.946 | 0.742 | 1 | 1.28 |
| CCCCOC(=O)c1ccccc1Nc1cccc(C(F)(F)F)c1 [Ufenamate] | 1.52 | 0.505 | 1.4 | 1.25 | 0.931 | 1.83 |
| CCC(=O)Nc1cccc(Oc2nc(Nc3ccc(N4CCN(C)CC4)cc3OC)ncc2Cl)c1 | 1.62 | 1.63 | 0.903 | 1.15 | 1.61 | 1.26 |
| CCCc1nc(C(C)(C)O)c(C(=O)OCc2oc(=O)oc2C)n1Cc1ccc(-c2ccccc2-c2nnn[nH]2)cc1 [Olmesartan Medoxomil] | 2.78 | 2.49 | 2.38 | 3.38 | 3.32 | 3.28 |
| CN(C)CCOC(C)(c1ccccc1)c1ccccn1 (configuration not stated) [Doxylamine Succinate] | 1.09 | 0.709 | 1.18 | 1.42 | 0.475 | 1.14 |
| c1ccc2c(c1)CCCC2C1=NCCN1 (configuration not stated) [Tetrahydrozoline HCl] | 0.978 | 0.966 | 0.786 | 0.944 | 0.601 | 1.78 |
| Cn1cc(C2=C(c3ccc(Cl)cc3Cl)C(=O)NC2=O)c2ccccc21 | 1.92 | 0.949 | 1.79 | 1.57 | 1.08 | 1.01 |
| CC(C)c1c(C(=O)Nc2ccccc2)c(-c2ccccc2)c(-c2ccc(F)cc2)n1CC[C@@H](O)C[C@@H](O)CC(=O)O [Atorvastatin Calcium] | 2.68 | 1.33 | 1.15 | 3.05 | 2.23 | 1.8 |
| CC(=O)SCC(Cc1ccccc1)C(=O)NCC(=O)OCc1ccccc1 (configuration not stated) [Racecadotril] | 1.61 | 0.894 | 0.905 | 1.14 | 0.452 | 1.68 |
| CC(=O)O[C@]1(C(C)=O)CC[C@H]2[C@@H]3C=C(Cl)C4=CC(=O)CC[C@]4(C)[C@H]3CC[C@@]21C [Chlormadinone acetate] | 1.27 | 1.1 | 1.72 | 1.26 | 0.98 | 0.962 |
| CONC(=O)Nc1ccc(-c2sc3c(c2CN(C)C)c(=O)n(-c2ccc(OC)nn2)c(=O)n3Cc2c(F)cccc2F)cc1 [Relugolix] | 1.06 | 0.927 | 1.37 | 1.4 | 0.841 | 1.3 |
| c1ccc2c(CC3=NCCN3)cccc2c1 [Naphazoline HCl] | 1.23 | 0.672 | 1.11 | 0.693 | 0.599 | 0.531 |
| O=C(Nc1c[nH]nc1-c1nc2ccc(CN3CCOCC3)cc2[nH]1)NC1CC1 | 3.05 | 3.01 | 3 | 2.87 | 2.74 | 2.7 |
| CCCC(=O)O[C@]1(C(=O)CCl)[C@H](C)C[C@@H]2[C@@H]3CCC4=CC(=O)C=C[C@]4(C)[C@]3(F)C(=O)C[C@@]21C [clobetasone butyrate] | 1.53 | 2.42 | 3.28 | 1.92 | 1.73 | 2.23 |
| COc1ccc(-c2coc3cc(O)ccc3c2=O)cc1 [Formononetin] | 0.921 | 0.857 | 0.599 | 1.07 | 0.662 | 1.13 |
| O=C(Nc1ccccc1)Nc1ccc(-c2ccc(C(=O)[C@@H]3CCC[C@H]3C(=O)O)cc2)cc1 | 0.735 | 0.898 | 0.804 | 1.29 | 1.92 | 0.814 |
| CCN(CC)C(=O)Nc1ccc(OCC(O)CNC(C)(C)C)c(C(C)=O)c1 (configuration not stated) [Celiprolol hydrochloride] | 0.816 | 0.829 | 1.41 | 1.17 | 0.422 | 1.24 |
| O=C(O)c1ccccc1OP(=O)(O)O [Fosfosal] | 0.982 | 0.849 | 0.86 | 0.671 | 0.711 | 1.11 |
| NC(=NCCCCCCN=C(N)N=C(N)Nc1ccc(Cl)cc1)N=C(N)Nc1ccc(Cl)cc1 [Chlorhexidine?2HCl] | 2.98 | 3.13 | 2.18 | 1.67 | 2.59 | 2.56 |
| COc1cccc(-c2c(C)n(Cc3c(F)cccc3C(F)(F)F)c(=O)n(C[C@H](NCCCC(=O)O)c3ccccc3)c2=O)c1F [Elagolix Sodium] | 0.686 | 1.22 | 1.02 | 0.826 | 0.728 | 1.23 |
